According to PubChem BioAssay (NCI):
The panel holds about 83,000 compounds, 20% with a hit somewhere; the sample as a whole holds those more often.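 Method: cells in 96-well plates; compound added at one concentration; 48 h incubation; percent growth measured; values under 10 scored active.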 A number with no mark means an inactive call. The source made the active and inactive calls.

Columns and labels:
Assay in all cases: NCI-60 one-dose screen, 48 h (100 = growth as untreated, 0 = no growth, -100 = all killed)
Conditions in all cases: 10 µM unless noted
[1] = system: SR leukemia
[2] = system: RPMI-8226 leukemia
[3] = system: OVCAR-5 ovarian
[4] = system: OVCAR-4 ovarian
[5] = system: SK-OV-3 ovarian
[6] = system: OVCAR-3 ovarian
[7] = system: HS 578T breast
[8] = system: NCI/ADR-RES ovarian
[9] = system: T-47D breast
[10] = system: BT-549 breast
[11] = system: MDA-MB-435 melanoma
[12] = system: SW-620 colon
[13] = system: MCF7 breast
[14] = system: HCT-116 colon
[15] = system: HCC-2998 colon
[16] = system: KM12 colon
[17] = system: IGROV1 ovarian
[18] = system: OVCAR-8 ovarian

SMILES | growth [1] | growth [2] | growth [3] | growth [4] | growth [5] | growth [6] | growth [7] | growth [8] | growth [9] | growth [10] | growth [11] | growth [12] | growth [13] | growth [14] | growth [15] | growth [16] | growth [17] | growth [18] [%]
C=C1C(=O)O[C@H]2[C@H]1CC/C(COC(=O)/C=C\C(=O)NCc1ccc(Cn3c(=O)sn(-c4ccccc4)c3=O)cc1)=C\CC[C@@]1(C)O[C@@H]21 | 72.4% | 40.5% | 98.3% | 85% | 108% | 39.5% | 90.3% | 111% | 67.9% | 93.5% | 67.7% | 19.9% | 53.7% | 33.6% | 105% | 106% | – | –
NC(=O)c1c(NC(=O)c2ccc(Cl)cc2)sc2c1CCC(=O)C2 | 13.3% | -14.3% (active) | 86.5% | 9.18% (active) | 93% | 32.6% | 64% | 87.8% | 35.9% | 25.1% | 94.5% | 12.7% | 57.8% | 8.72% (active) | 104% | – | 52.6% | –
COc1ccc(C(C)=O)cc1S(N)(=O)=O | 104% | 98.9% | 102% | 101% | 115% | 108% | 91.6% | 98.1% | 105% | 95.6% | 99.3% | 103% | 96.4% | 89% | 98.3% | 103% | 108% | –
COc1cccc(NC(=O)c2cccc(C3CCc4c(cc(OC)c(OC)c4OC)O3)c2)c1 (stereo not drawn) | 35.7% | 28.4% | 81.8% | 56.7% | – | 81.1% | 86.6% | 55.9% | 20.5% | 41.5% | 79.6% | 100% | 74.3% | 62.4% | 81.4% | 81.5% | – | 54.5
COc1cc(N2C(=O)[C@H](c3ccccc3)C2c2ccc(SC)cc2)cc(OC)c1OC (stereo partly drawn) | -5.24% (active) | -9.2% (active) | 56.8% | 48.6% | 8.14% (active) | 8.73% (active) | 20.6% | 9.89% (active) | 61.9% | -6.28% (active) | -23.7% (active) | 25.2% | 6.93% (active) | 0.933% (active) | 12.6% | 10.2% | 13.7% | –
COc1ccc(-c2ccc(-c3ccc(C(=N)N)cn3)s2)cc1 | 3.22% (active) | 20.1% | 92.5% | 113% | 90.6% | 83.9% | 97.4% | 101% | 74.3% | 88.1% | 97% | 8.29% (active) | 44.1% | -20.8% (active) | 81.3% | 61.6% | 89% | –
CC1(C)O[C@H]2OC3CCC(=O)CC3(O)[C@H]2O1 (stereo partly drawn) | 107% | 96% | 107% | 110% | 94.9% | – | 97% | 102% | 91.8% | 104% | 112% | 105% | 108% | 95.1% | 98.7% | 102% | 108% | –
COC1=CC(c2ccc[nH]2)=N/C1=C\c1[nH]c(C)c(CC(=O)OCc2ccccc2)c1C | -25.5% (active) | -41.1% (active) | 9.74% (active) | 10.5% | 11% | -49.5% (active) | -6.47% (active) | 1.3% (active) | -28.6% (active) | -1.22% (active) | -21.3% (active) | -6.46% (active) | 4.14% (active) | -35% (active) | 13.4% | – | -3.67% (active) | –
C[N+](C)(C/C=C/c1ccccc1)Cc1ccccc1 | 97.7% | 123% | 81.2% | 97.4% | 107% | 96.4% | 106% | 99.1% | 94.4% | 96.1% | 101% | 100% | 100% | 95.5% | 95.8% | 95.4% | 94.5% | –
CO[C@H](C(=O)[C@@H](O)[C@@H](C)O)[C@@H]1Cc2cc3cc(O[C@H]4C[C@@H](O[C@H]5C[C@@H](O)[C@H](O)C(C)O5)[C@H](O)C(C)O4)c(C)c(O)c3c(O)c2C(=O)[C@H]1O[C@H]1C[C@@H](O[C@H]2C[C@@H](O[C@H]3C[C@@H](OC)[C@H](O)C(C)O3)[C@@H](O)C(C)O2)C(O)(O)C(C)O1 (stereo partly drawn) | 13.5% | 9.26% (active) | 14.5% | 21.7% | 14.6% | 9.32% (active) | 25.3% | 87.3% | 0.438% (active) | -20.1% (active) | -30.5% (active) | 22% | – | 6.1% (active) | -13.7% (active) | 9.69% (active) | 22.3% | –
CCN(CCO)CC(C)Nc1ccc([N+](=O)[O-])c2sc3ccccc3c(=O)c12 (stereo not drawn) | 13% | 40.9% | 57.7% | 43.7% | 45.6% | 49.1% | 26.8% | 37.2% | 39.9% | 58.9% | 23.5% | 18.6% | 13.1% | 11.8% | 38.6% | 37.9% | -11.3% (active) | –
CN(C)c1ccc(/C=C2/C=C(c3ccccc3)OC2=O)cc1 | 26.7% | 84% | 108% | 93.4% | 93.9% | 73.7% | 101% | 73.1% | 86.9% | 98.6% | 21.7% | 95.2% | 56.6% | 100% | 95% | 63.5% | 74.7% | –
COc1ccc(Cc2cnc(NC(=O)c3sc4ccccc4c3Cl)s2)cc1 | 9.94% (active) | 28.3% | 48.4% | 60.5% | 33.9% | – | 8.78% (active) | 6.4% (active) | 34.5% | 34.7% | -39.1% (active) | 25% | 17.5% | 15.1% | 25.6% | 16.7% | 25.9% | –
OC(c1ccccc1)(c1ccccc1)c1ccccc1-c1ccccc1 | 95.2% | – | 94.7% | 80.4% | 86.6% | 101% | 94.2% | 85.5% | 69.8% | 104% | 108% | 82.4% | 83.5% | 72.1% | 88.5% | 93.6% | 91.2% | 96.7
O=C(Nc1nc(C(=O)N2CCN(C(c3ccccc3)c3ccccc3)CC2)cs1)c1ccc(NC2CCCCC2)c([N+](=O)[O-])c1 | 90.2% | – | 89.2% | 68.9% | 89.8% | 92.2% | 90.2% | 77% | 60% | 82.5% | 91% | 91.4% | 81.3% | 82.6% | 72.7% | – | 79.6% | 80.4
Clc1nccc2c(-c3csc(-c4c[nH]c5ccccc45)n3)c[nH]c12 | 11.3% | – | 107% | 68.9% | – | 68.6% | 45.2% | 53.1% | 37% | 65.7% | 53.9% | 7.87% (active) | 49.6% | 39.7% | 63.7% | 47.5% | 68.6% | 56.5
